Structures are written as SMILES. Screen size: about 50,000 compounds; about 800 (1.6%) showed an effect of 50% or more. Shown is part of a subset that was picked to be rich in strong results.

The target in the experiment is Bcl-2-like protein 10 (Homo sapiens) (UniProt Q9HD36). As to the kind of experiment: TR3 peptide-Bcl-B binding displacers, biochemical primary FP assay, phenotype converters (AID 1240).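 Also: 0% = Bcl-B with tracer peptide and DMSO and 100% = tracer peptide lacking Bcl-B.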 Conditions: GST-Bcl-B / FITC-TR3 peptide fluorescence polarization; stronger effect = higher value; compound at 3.75 mg/L.
Sequence of Bcl-2-like protein 10 (Homo sapiens) (Q9HD36 whole entry, looked up): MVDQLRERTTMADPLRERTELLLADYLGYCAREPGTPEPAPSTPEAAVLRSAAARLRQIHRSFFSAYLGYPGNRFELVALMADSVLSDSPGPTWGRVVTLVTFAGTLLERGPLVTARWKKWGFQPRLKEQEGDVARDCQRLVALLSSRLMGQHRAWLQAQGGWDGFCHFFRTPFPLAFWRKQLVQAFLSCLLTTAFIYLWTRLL
For the compound `O=C(Nc1ccccc1)Nc1nnc(SCc2ccc(F)cc2)s1`, the displacement was 13.5%. With `COc1cc(/C=C2\C=C(c3ccc(C)cc3)OC2=O)ccc1OC(C)=O` the figure was 59.2%; with `Cc1no[n+]([O-])c1COc1ccc(C=C2C(=O)NC(=O)NC2=O)cc1`, 2.5%.

In the case of `O=C(CSc1nc2sc3c(c2c(=O)[nH]1)CCCC3)NCc1ccco1`, the displacement is 59.8%. The figure for `COC(=O)C1=C(C)NC2=C(C(=O)c3ccccc32)C1c1ccc(-c2ccc([N+](=O)[O-])cc2Br)o1` (stereo not drawn) is 46.9%; for `Cc1cccc(OCC(=O)Nc2ccccc2Cl)c1C` it is -1.5%. For the compound `COc1cc(C=C2C(=O)NC(=O)NC2=O)ccc1OCCO`, the displacement is -2.4%.

In the case of `O=C(CC(c1ccccc1)c1ccccc1)Nc1ccccc1Br`, the displacement came out at -11.6%. For `CC(=O)c1ccc(NC(=O)c2ccc3c(c2)C(=O)N(c2ccc(C)c(C)c2)C3=O)cc1`, the displacement turned out to be 8.9%. On to `Cc1ccc(S(=O)(=O)Nc2ccc(S(=O)(=O)N3CCCCC3)cc2)cc1[N+](=O)[O-]`, for which the displacement is -4%. Turning to `COc1ccccc1NC(=O)C(=O)NCC(C)C`, the displacement came to 9.1%. Regarding `CCOc1ccc(C(=O)Nc2cccc(-c3nc4cc(C)ccc4o3)c2C)cc1`, the displacement was 17.4%.

`CCOc1cc(/C=C2\C(=O)NC(=O)N(c3ccc(Cl)cc3)C2=O)cc(Cl)c1OCC(=O)O`: the displacement amounted to -2.8%. In the case of `COc1ccc(-n2c(O)c(C=NCc3ccc(F)cc3)c(=O)[nH]c2=O)cc1`, the displacement was 12.4%. The figure for `O=C1NC(=O)/C(=C\c2ccc(Oc3ccc(C(F)(F)F)cc3[N+](=O)[O-])c(Cl)c2)S1` is 5.5%; for `Cn1c(CNc2ccccc2O)nc2ccccc21` it is 0.7%. On to `CCOC(=O)C(=CNCCC(=O)O)C(=O)OCC`, for which the displacement is 14.6%. Regarding `Cc1no[n+]([O-])c1COc1ccc(/C=C2\N=C(c3ccccc3)OC2=O)cc1`, the displacement is -9.9%. `CC(=O)C(C(C)=O)c1cc(NS(=O)(=O)c2ccc(C)cc2)c2ccccc2c1O`: the displacement is 3.6%. Take `COc1ccc(C2=N/C(=C/c3ccc(F)cc3)C(=O)N2c2ccc(O)cc2)cc1`: the displacement was 9%.

On to `CCOC(=O)c1c(C)[nH]c(N=Nc2ccc(C)cc2)c1C`, for which the displacement amounted to 2.4%. As to `O=C(Nc1ccccc1)Nc1nnc(Cc2cccc(Br)c2)s1`, the displacement is 1.9%.

Regarding `O=C(Nc1sc2c(c1C(=O)Nc1ccccn1)CCCCC2)c1ccccc1F`, the displacement stood at -3%. The figure for `COc1cc(/C=C2/SC(=S)N(CC(=O)N3CCOCC3)C2=O)cc(OC)c1OC` is 13.2%.

As for `COc1cc(/C=C(\C#N)c2nc3ccc(C)cc3[nH]2)cc(OC)c1OC(C)=O`, the displacement was -4.6%. In the case of `CCOC(=O)c1c(NC(=O)CC2Nc3cc(C)c(C)cc3NC2=O)sc2c1CCCC2` (stereo not drawn), the displacement was 48.8%.

As for `CCc1ccc(/C=C2\C(=O)NN(c3ccc(Cl)c(Cl)c3)C2=O)cc1`, the displacement was determined as 5.7%. For `O=C(Nc1ccc(-c2nc3cc(Cl)cc(Cl)c3o2)cc1)c1cccc([N+](=O)[O-])c1`, the displacement turned out to be 62.7%. Turning to `Cc1ccc(C=C2C(=O)NC(=O)N(c3cccc(Cl)c3)C2=O)s1`, the displacement was determined as 87.1%. Turning to `COc1ccc(/C=C2/SC(=S)N(CCc3ccccc3)C2=O)cc1OC`, the displacement is 105%. For `Cc1cc(Cl)ccc1OCC(O)CN1C(C)CCCC1C` (stereo not drawn), the displacement worked out at 0.8%. For the compound `COc1ccc(OC(C)C(=O)Nc2ccc(N(C)C)cc2)cc1` (stereo not drawn), the displacement came out at 9.1%. For the compound `COc1cccc(C(=O)N2N=C(c3cccnc3)CC2(O)C(F)(F)F)c1` (stereo not drawn), the displacement was -2.9%. With `COC(=O)c1ccc(-n2c(C)cc(/C=C3\SC(NC(C)=O)=NC3=O)c2C)cc1` the figure was 114%. `Cc1cccc(NC(=O)CN(c2ccc(C(C)C)cc2)S(=O)(=O)c2ccccc2)c1`: the displacement amounted to 2.4%.

Turning to `Cc1ccc(-c2nnc(N)s2)cc1C`, the displacement amounted to 5.1%. `COc1cc(/C=C2\C=C(c3ccc(Cl)cc3)OC2=O)cc(Br)c1OC`: the displacement is -9.5%. For `O=C1N=c2ccccc2=C1c1sc(Nc2cccc(Cl)c2Cl)nc1O`, the displacement was 15.8%. `COc1ccc(-c2ccc(/C=C/C(=O)c3ccc(C)cc3)o2)cc1`: the displacement was 91.1%. As for `O=C1/C(=C\c2ccc3c(c2)OCO3)SC(=S)N1C1CCS(=O)(=O)C1` (stereo not drawn), the displacement was determined as 106%. For the compound `COc1cc(/C=C/C(=O)c2c(C)cc(C)[nH]c2=O)cc(OC)c1OC`, the displacement was 8.5%.

On to `Cc1ccc([N+](=O)[O-])cc1-c1ccc(/C=C2/C(=O)NC(=O)N(C)C2=O)o1`, for which the displacement was -8%. `COC(=O)c1ccc(N/C=C\C(=O)c2ccc3c(c2)OCO3)cc1`: the displacement was 23.7%.

As for `Cc1c(OCc2ccc(C(=O)O)cc2)ccc2c3c(c(=O)oc12)CCC3`, the displacement was 8.3%. For `Cc1cc(/C=C2/SC(=O)NC2=O)c(C)n1-c1cccc(Cl)c1`, the displacement is 18.6%. With `COC(=O)c1c(NC(=O)Nc2ccc(Cl)c(Cl)c2)sc2c1CCC2` the figure was 11.8%; with `CCN1CCN(Cc2c(O)ccc3ccccc23)CC1`, 13.6%; with `O=C(O)CCCN1C(=O)C(=O)/C(=C(\O)c2ccc(Cl)cc2)C1c1ccc(F)cc1` (stereo not drawn), -0.6%. The figure for `COc1ccccc1/C=C1\SC(=N)N(c2ccc(F)cc2)C1=O` is -8.6%; for `COC(=O)c1ccccc1NC(=O)c1cnn2c(C(F)(F)F)cc(-c3ccccc3)nc12` it is 11.9%. For the compound `CCOC(=O)C1C(=O)NCC2CCCC21` (stereo not drawn), the displacement worked out at 4.6%. For `Cc1ccc(C2=N/C(=C\c3ccccc3)C(=O)O2)cc1`, the displacement stood at -7.3%. Regarding `O=C(/C=C/c1ccc(-c2cccc([N+](=O)[O-])c2)o1)c1cc2ccccc2o1`, the displacement was 119%. With `CN1C(=O)C(=Cc2cn(CC(=O)Nc3ccccc3)c3ccccc23)C(=O)N(C)C1=O` the figure was -6.8%; with `Cc1cc(C)c(-c2nn(-c3ccccc3)cc2C=O)c(C)c1`, 10.9%; with `CCOc1cccc(NC(=O)/C(C#N)=C/c2cn(CC(=O)Nc3ccccc3)c3ccccc23)c1`, 104%. In the case of `CC(C)c1ccccc1OCCCN1CCOCC1`, the displacement is -6%.

Consider `Cc1ccc(NCC(=O)N/N=C\c2ccc(OCc3ccccc3)cc2)cc1`, for which the displacement was 6.5%. `Cc1cc(C)cc(-n2c(O)c(/C=C3\C=Nc4ccccc43)c(=O)[nH]c2=O)c1`: the displacement was 71.2%. The figure for `CC1(C)CC(=O)C(Sc2ccc([N+](=O)[O-])cc2)=C(O)C1` is 17%; for `COc1ccc(C(=O)Oc2ccc(/C=C3\SC(N)=NC3=O)cc2)cc1` it is 10.1%.

With `COc1cccc(OCCNC(=O)c2cc(OC)c(OC)c(OC)c2)c1`, the displacement was 11.6%. Turning to `Cc1ccc(-n2nc3cc(C)c(NC(=O)c4cccc(C)c4)cc3n2)cc1`, the displacement worked out at 85.1%. On to `COc1cc(C(=O)N2CCN(C)CC2)c([N+](=O)[O-])cc1OC`, for which the displacement was -0.1%. The figure for `N#CC(C#N)=Cc1ccc(-c2ccc3c(c2)COC3=O)o1` is 109%; for `COC(=O)c1cc(-c2ccc(OC)cc2)nc2ccc(Br)cc12` it is -4.1%. Regarding `Cc1ccc(-c2[nH]n3c(=O)c4c(nc3c2C)CCS4)cc1`, the displacement is -0.6%. `CC(=O)CCc1oc2ccc([N+](=O)[O-])cc2c1-c1ccc(C)o1`: the displacement was 3.5%.

`CCOc1ccc(N2C(=O)S/C(=C\c3ccccc3OC)C2=O)cc1`: the displacement came to 32.7%. The figure for `N/C(=N/c1nc2ccccc2o1)NC(=O)c1sc2ccccc2c1Cl` is 51.6%; for `Cc1cccc(/C=C2/SC(=S)N(CN3CCCCC3)C2=O)c1` it is 11.3%; for `CCOC(=O)C1=C(C)N=c2s/c(=C\c3ccco3)c(=O)n2C1c1ccccc1` (stereo not drawn) it is 16.5%. As for `Cc1cc(C(=O)O)ccc1-n1c(C)ccc1C`, the displacement came out at 81.4%. Consider `O=C(CN1C(=O)c2ccccc2C1=O)Nc1cc(Cl)ccc1C(=O)O`, for which the displacement is -6.4%. Regarding `Fc1cccc(-c2nnc3ccc(C(F)(F)F)cn23)c1`, the displacement was -17%. In the case of `CCOC(=O)C1=C(C)N=c2s/c(=C\c3ccco3)c(=O)n2C1c1ccccc1OC` (stereo not drawn), the displacement was 74.3%. Consider `COc1ccc(/C(O)=C/c2nc3ccccc3oc2=O)cc1`, for which the displacement came to -1.7%. With `CCN(CC)c1ccc(C=C(C#N)C#N)c(OC)c1` the figure was 91.5%. On to `CCOc1cc(/C=C2/C(=O)NC(=O)N(c3ccc(OC)cc3)C2=O)ccc1OCCOc1ccc([N+](=O)[O-])cc1`, for which the displacement is -0.9%.

As for `COc1ccc2c(c1OC)C(=O)OC2Nc1ccccc1Br` (stereo not drawn), the displacement turned out to be -5.8%. The figure for `O=c1c2ccccc2nc(/C=C/c2c[nH]c3ccccc23)n1-c1cccc([N+](=O)[O-])c1` is -2.2%; for `COc1cc(/C=C2\NC(=S)NC2=O)ccc1Oc1ccc([N+](=O)[O-])cn1` it is 8.2%; for `Cc1ccc(NC(=O)/C(=C/c2ccccc2)c2ccccc2)cc1C` it is 12.1%. Take `CCCOc1cccc(C(=O)Nc2ccc(F)c([N+](=O)[O-])c2)c1`: the displacement was 13.4%.

On to `O=C(Nc1cc([N+](=O)[O-])ccc1Cl)c1cc(-c2ccc(Cl)cc2)nc2ccccc12`, for which the displacement turned out to be 13.6%.

Consider `O=C1CC(N2CCC(O)CC2)C(=O)N1c1ccc(Cl)cc1` (stereo not drawn), for which the displacement was determined as -4.9%. Consider `CCN1C(=O)/C(=C\c2ccc(F)cc2)C(C(=O)OC)=C1C`, for which the displacement is 34.2%. With `Cc1ccc(C(=O)N2CCC(Cc3ccccc3)CC2)o1` the figure was 6.7%. For the compound `CC(=O)c1ccc(NC(=O)c2ccc(-c3ccc(Cl)cc3Cl)o2)cc1`, the displacement was -1.3%. For the compound `N#C/C(=C\c1ccc(-c2ccccc2[N+](=O)[O-])o1)C(=O)Nc1cccc(Br)c1`, the displacement is -6.3%. `CC(C)(C)c1cc(C(=O)N/N=C/C=C/c2ccccc2)n[nH]1`: the displacement amounted to -9.5%. On to `Cc1cccc(NC(=O)c2ccc(-c3ccc(C)c(Cl)c3)o2)c1`, for which the displacement is 69.8%. As to `Cc1cccc(NC(=O)C2C(c3ccccc3)=C2c2ccccc2)c1C`, the displacement is 5.5%. Consider `CCOC(=O)c1c(NC=O)sc2c1CCC/C2=N\O`, for which the displacement worked out at 148%. Turning to `COC(=O)c1cc(C(=O)N2CCCC2)cc([N+](=O)[O-])c1`, the displacement was 12.7%. Turning to `CCOc1ccc(/C=C2/SC(NC(C)=O)=NC2=O)cc1`, the displacement was 132%. On to `O=C1/C(=C/c2ccc(O)cc2)SC(=S)N1Cc1ccco1`, for which the displacement was -13.3%. With `Cc1cccc(NC(=O)CN(c2cccc(Cl)c2)S(C)(=O)=O)c1`, the displacement came to 3.9%. With `CC(=O)c1cc(F)c(N2CCN(C(=O)c3ccccc3Br)CC2)cc1C`, the displacement is -5.4%. With `COC(=O)C1=C(C)N(c2cc(C)cc(C)c2)/C(=C/c2ccco2)C1=O` the figure was 99.6%; with `COc1ccc(C2=NN(C(C)=O)C(c3ccccc3OC)C2)cc1` (stereo not drawn), 2.3%; with `O=C1OC(c2ccccc2)=C/C1=C/c1ccc2c(c1)OCO2`, -0.2%. Turning to `COc1ccccc1OCCCN1CCOCC1`, the displacement was -1.3%. For `COC(=O)c1ccc(NC(=S)NC(=O)/C=C/c2ccc(Br)cc2)cc1`, the displacement stood at 13.2%. The figure for `Cc1cc(/C=C2\C(=O)NC(=S)N(c3ccc(Br)cc3)C2=O)c(C)n1C` is -2.4%; for `COc1cccc(C2NC(=S)NC(C)=C2C(=O)Nc2cccc(Cl)c2)c1` (stereo not drawn) it is -14%. Consider `O=[N+]([O-])c1ccc(/C=N\Nc2nc(-c3ccccc3)c3cc(Cl)ccc3n2)o1`, for which the displacement is -5.3%. In the case of `Cc1ccc(/C=N/NS(=O)(=O)c2ccc(C)cc2)cc1`, the displacement turned out to be 8%.

These data come from PubChem BioAssay AID1240 (Sanford-Burnham Center for Chemical Genomics, 2008).
